Reference: the antibiotic and cytotoxicity screens of Wong et al. (2023)
Among all 39,000 compounds or so, about 1,500 (3.8%) were called active. For the sample, actives were picked, then their nearest neighbours and some compounds at random.

These molecules were tested on HSkMC (human skeletal muscle cells) (assay: cytotoxicity call (relative viability < 0.9)). Conditions: 10 µM.
With `C[C@H](CO)N1C[C@H](C)[C@H](CN(C)C(=O)Nc2ccc3c(c2)OCO3)OCc2cn(nn2)CCCC1=O` the cytotoxicity call was “inactive”.
With `Cc1ccc(S(=O)(=O)Nc2ccc3c(c2)CC(=O)N([C@@H](C)CO)C[C@@H](C)[C@@H](CN(C)Cc2ccc(C(F)(F)F)cc2)O3)cc1` the cytotoxicity call was “active”.
In the case of `C[C@H]1CN([C@@H](C)CO)C(=O)c2c(c3ccccc3n2C)-c2ccccc2CO[C@H]1CN(C)C(=O)Nc1ccc(-c2ccccc2)cc1`, the cytotoxicity call is reported as “inactive”.
For `CCN1C(=O)[C@H]2[C@H](O)CS[C@H]2C1=O`, the cytotoxicity call was “inactive”.
With `C[C@@H]1CN([C@@H](C)CO)C(=O)c2cc(NC(=O)Nc3ccc(F)cc3)ccc2O[C@@H](C)CCCCO[C@@H]1CN(C)S(=O)(=O)c1ccccc1` the cytotoxicity call was “inactive”.
With `C[C@H]1CN([C@@H](C)CO)C(=O)c2cccc(NC(=O)Nc3cccc4ccccc34)c2O[C@@H]1CN(C)S(=O)(=O)c1ccc(Cl)cc1` the cytotoxicity call was “inactive”.
With `CCOC(=O)C1=C(C)NC(C)=C(C(=O)OC)C1c1cccc([N+](=O)[O-])c1` (centres undefined) the cytotoxicity call was “inactive”.
`COCC#Cc1cnc2c(c1)C(=O)N([C@H](C)CO)C[C@@H](C)[C@@H](CN(C)C(=O)c1cnccn1)O2` was tested, and the cytotoxicity call was “inactive”.
For `C[C@H]1CN([C@@H](C)CO)C(=O)Cc2cc(NC(=O)Nc3ccccc3)ccc2O[C@@H]1CN(C)Cc1ccc(C(F)(F)F)cc1`, the cytotoxicity call was “active”.
`CCc1c(Cl)c(O)c(Cl)c(O)c1C(=O)O[C@H]1[C@H](O)[C@H](OC)[C@H](OC/C2=C\C=C\C[C@H](O)/C(C)=C/[C@H](CC)[C@@H](O[C@@H]3OC(C)(C)[C@@H](OC(=O)C(C)C)[C@H](O)[C@@H]3O)/C(C)=C/C(C)=C/C[C@@H]([C@@H](C)O)OC2=O)O[C@@H]1C` was tested, and the cytotoxicity call was “active”.
With `CCC[C@@H]1C[C@@H](C(=O)N[C@H]([C@H]2O[C@H](SC)[C@H](O)[C@@H](O)[C@H]2O)[C@@H](C)Cl)N(C)C1` the cytotoxicity call was “inactive”.
For `CN1CCN(C(=O)C[C@@H]2CC[C@@H]3[C@H](COC[C@@H](O)CN3Cc3ccc4c(c3)OCO4)O2)CC1`, the cytotoxicity call was “inactive”.
For `COc1ccc(S(=O)(=O)Nc2ccc3c(c2)C(=O)N([C@@H](C)CO)C[C@H](C)[C@@H](CN(C)Cc2ccc(Cl)c(Cl)c2)O3)cc1`, the cytotoxicity call was “active”.
`C[C@@H]1CN([C@H](C)CO)C(=O)c2cccc(NC(=O)Nc3ccc(C(F)(F)F)cc3)c2O[C@H]1CN(C)Cc1ccc(Oc2ccccc2)cc1` was tested, and the cytotoxicity call was “active”.
With `C[C@H]1CN([C@@H](C)CO)C(=O)Cc2cc(NC(=O)Nc3ccc(C(F)(F)F)cc3)ccc2O[C@@H]1CN(C)Cc1ccc2c(c1)OCO2` the cytotoxicity call was “inactive”.
`Cc1ccc(S(=O)(=O)Nc2ccc3c(c2)C(=O)N([C@H](C)CO)C[C@H](C)[C@@H](CN(C)C(=O)Nc2c(C)noc2C)OCCCC[C@H](C)O3)cc1` was tested, and the cytotoxicity call was “inactive”.
In the case of `Clc1ccc(C(c2ccc(Cl)cc2)[n+]2ccn(C[C@@H](OCc3ccc(Cl)cc3Cl)c3ccc(Cl)cc3Cl)c2)cc1`, the cytotoxicity call is reported as “active”.
For `COc1ccc(S(=O)(=O)Nc2ccc3c(c2)C(=O)N([C@H](C)CO)C[C@H](C)[C@@H](CN(C)Cc2ccc(C(F)(F)F)cc2)OCCCC[C@@H](C)O3)cc1`, the cytotoxicity call was “active”.
For `Cc1noc(C)c1NC(=O)Nc1ccc2c(c1)C(=O)N([C@H](C)CO)C[C@H](C)[C@H](CN(C)C(=O)Nc1ccccc1)OCCCC[C@@H](C)O2`, the cytotoxicity call was “inactive”.
`C[C@H](CO)N1C[C@H](C)[C@H](CN(C)S(=O)(=O)c2ccc(Cl)cc2)OCCCC[C@H](C)Oc2ccc(NC(=O)c3ccncc3)cc2C1=O` was tested, and the cytotoxicity call was “inactive”.
With `COc1ccc(S(=O)(=O)Nc2ccc3c(c2)C(=O)N([C@H](C)CO)C[C@H](C)[C@@H](CN(C)Cc2ccc(C(=O)O)cc2)OCCCC[C@H](C)O3)cc1` the cytotoxicity call was “inactive”.
With `COc1ccc2c3c(n(c2c1)C)[C@H](CO)N(C[C@]13CN(Cc2cccc(c2)F)C1)C(=O)C1CCOCC1` the cytotoxicity call was “inactive”.
`Cc1ccc(S(=O)(=O)N(C)C[C@@H]2Oc3c(NC(=O)C4CCOCC4)cccc3C(=O)N([C@H](C)CO)C[C@H]2C)cc1` was tested, and the cytotoxicity call was “inactive”.
In the case of `CC(C)CC#Cc1ccc2c(c1)O[C@H](CN(C)C(=O)c1ccccn1)[C@@H](C)CN([C@H](C)CO)S2(=O)=O`, the cytotoxicity call is reported as “inactive”.
`Cc1ccc(S(=O)(=O)Nc2ccc3c(c2)C(=O)N([C@H](C)CO)C[C@@H](C)[C@H](CN(C)Cc2ccc(-c4ccccc4)cc2)O3)cc1` was tested, and the cytotoxicity call was “inactive”.
`CCc1nnc(SCC(=O)O)n1N` was tested, and the cytotoxicity call was “inactive”.
With `C[C@@H]1CN([C@H](C)CO)C(=O)c2cc(NC(=O)CCCN(C)C)ccc2O[C@H]1CN(C)S(=O)(=O)c1cn(C)cn1` the cytotoxicity call was “inactive”.
In the case of `COc1ccc(NC(=O)Nc2ccc3c(c2)C(=O)N([C@H](C)CO)C[C@H](C)[C@@H](CN(C)Cc2ccc(C(F)(F)F)cc2)OCCCC[C@H](C)O3)cc1`, the cytotoxicity call is reported as “inactive”.
`CC(C)(C)C(=O)N1CCNCC1` was tested, and the cytotoxicity call was “inactive”.
With `C[C@H](CO)N1C[C@H](C)[C@@H](CN(C)C(=O)Nc2ccc(C(F)(F)F)cc2)Oc2c(NS(=O)(=O)c3ccc(Cl)cc3)cccc2C1=O` the cytotoxicity call was “inactive”.
In the case of `C[C@H]1CN([C@@H](C)CO)C(=O)c2cc(NC(=O)Nc3ccc(F)cc3)ccc2O[C@H]1CN(C)Cc1ccc(-c2ccccc2)cc1`, the cytotoxicity call is reported as “inactive”.
`C[C@@H]1CN([C@@H](C)CO)C(=O)Cc2cc(NC(=O)Cc3cn(C)c4ccccc34)ccc2O[C@@H]1CN(C)Cc1ccc(Oc2ccccc2)cc1` was tested, and the cytotoxicity call was “inactive”.
For `Cc1noc(C)c1NC(=O)N(C)C[C@@H]1OCCCC[C@@H](C)Oc2ccc(NS(=O)(=O)c3ccc(Cl)cc3)cc2C(=O)N([C@H](C)CO)C[C@H]1C`, the cytotoxicity call was “inactive”.
For `C[C@@H]1CN([C@H](C)CO)C(=O)c2cccc(NC(=O)Nc3cccc4ccccc34)c2O[C@@H]1CN(C)C(=O)NC1CCCCC1`, the cytotoxicity call was “inactive”.
`COc1ccc(CN(C)C[C@@H]2Oc3c(NC(=O)c4cc(C)nn4C)cccc3C(=O)N([C@H](C)CO)C[C@H]2C)cc1` was tested, and the cytotoxicity call was “inactive”.
`COc1cc2ncnc(Oc3cccc(NC(=O)Nc4cc(C(C)(C)C(F)(F)F)on4)c3)c2cc1OC` was tested, and the cytotoxicity call was “inactive”.
In the case of `C[C@@H]1CN([C@@H](C)CO)C(=O)c2cccc(NC(=O)Nc3ccc4c(c3)OCO4)c2O[C@@H]1CN(C)Cc1ccc(Oc2ccccc2)cc1`, the cytotoxicity call is reported as “inactive”.
`C[C@H](CO)N1C[C@H](C)[C@@H](CN(C)C(=O)Nc2ccc(C(F)(F)F)cc2)Oc2c(NC(=O)Nc3cccc4ccccc34)cccc2C1=O` was tested, and the cytotoxicity call was “active”.
In the case of `COc1ccc(C#Cc2ccc3c(c2)[C@]2(C(=O)N3)[C@H](c3ccccc3OCCO)N3[C@H](c4ccccc4)[C@H](c4ccccc4)OC(=O)[C@H]3[C@@H]2C(=O)O)cc1`, the cytotoxicity call is reported as “inactive”.
In the case of `C[C@@H]1CN([C@H](C)CO)C(=O)Cc2cc(NC(=O)Nc3ccccc3)ccc2O[C@@H]1CN(C)Cc1ccc(-c2ccccc2)cc1`, the cytotoxicity call is reported as “active”.
`C[C@H]1CN([C@@H](C)CO)C(=O)c2cccc(NC(=O)Nc3ccc4c(c3)OCO4)c2O[C@@H]1CN(C)Cc1ccc(Cl)c(Cl)c1` was tested, and the cytotoxicity call was “inactive”.
With `C[C@@H]1CN([C@H](C)CO)C(=O)c2c(c3ccccc3n2C)-c2ccccc2CO[C@H]1CN(C)Cc1cccc(C(F)(F)F)c1` the cytotoxicity call was “inactive”.
With `OC[C@H]1O[C@@H](Nc2ccccn2)[C@@H](O)[C@@H](O)[C@@H]1O` the cytotoxicity call was “inactive”.
With `Cc1ccc(S(=O)(=O)NC2=NCN(CCN3CCOCC3)CN2)cc1` the cytotoxicity call was “inactive”.
For `COc1ccc(-c2cc(=O)c3c(O)cc(O[C@@H]4O[C@H](CO[C@H]5O[C@H](C)[C@@H](O)[C@H](O)[C@@H]5O)[C@@H](O)[C@H](O)[C@H]4O)cc3o2)cc1O`, the cytotoxicity call was “inactive”.
With `C[C@@H]1CCCCO[C@H](CN(C)Cc2ccc(Cl)c(Cl)c2)[C@H](C)CN([C@@H](C)CO)C(=O)c2cc(NC(=O)Cc3ccccc3)ccc2O1` the cytotoxicity call was “inactive”.
For `COc1ccc(S(=O)(=O)Nc2ccc3c(c2)C(=O)N([C@@H](C)CO)C[C@H](C)[C@@H](CN(C)C(=O)Nc2ccc4c(c2)OCO4)OCCCC[C@H](C)O3)cc1`, the cytotoxicity call was “inactive”.
`C[C@H](CO)N1C[C@H](C)[C@H](CN(C)C(=O)Nc2ccc3c(c2)OCO3)OCCCC[C@H](C)Oc2ccc(NS(=O)(=O)c3ccccc3)cc2C1=O` was tested, and the cytotoxicity call was “inactive”.
For `CC[C@H]1OC[C@@H]2CN(C(=O)CN(C)C)CC[C@H]21`, the cytotoxicity call was “inactive”.
In the case of `O=C(NC1CCN(CCCCC2(C(=O)NCC(F)(F)F)c3ccccc3-c3ccccc32)CC1)c1ccccc1-c1ccc(C(F)(F)F)cc1`, the cytotoxicity call is reported as “active”.
`c1ccc(Nc2ncnc3sc(-c4ccccc4)cc23)cc1` was tested, and the cytotoxicity call was “inactive”.
`C[C@@H]1CN([C@H](C)CO)S(=O)(=O)c2ccc(C#CC3CC3)cc2O[C@@H]1CN(C)Cc1ccc(F)cc1` was tested, and the cytotoxicity call was “inactive”.
For `C[C@H](CO)N1C[C@H](C)[C@H](CN(C)S(=O)(=O)c2cn(C)cn2)Oc2c(NC(=O)c3cnccn3)cccc2C1=O`, the cytotoxicity call was “inactive”.
With `C[C@H](CO)N1C[C@H](C)[C@H](CN(C)Cc2ccc(-c3ccccc3)cc2)Oc2ccc(NS(=O)(=O)c3ccc(Cl)cc3)cc2C1=O` the cytotoxicity call was “active”.
With `C[C@@H]1CN([C@@H](C)CO)C(=O)c2cc(NC(=O)Cc3cn(C)c4ccccc34)ccc2O[C@@H]1CN(C)Cc1ccc(C(F)(F)F)cc1` the cytotoxicity call was “inactive”.
In the case of `C[C@@H]1CN([C@H](C)CO)C(=O)c2cc(NC(=O)Nc3ccc(C(F)(F)F)cc3)ccc2O[C@@H]1CN(C)S(=O)(=O)c1ccc(Cl)cc1`, the cytotoxicity call is reported as “active”.
With `C[C@@H]1CCCCO[C@@H](CN(C)Cc2ccc(C(F)(F)F)cc2)[C@@H](C)CN([C@H](C)CO)C(=O)c2cc(NS(=O)(=O)c3ccc(Cl)cc3)ccc2O1` the cytotoxicity call was “inactive”.
`C[C@@H]1CN([C@H](C)CO)C(=O)Cc2cc(NC(=O)Nc3ccc(C(F)(F)F)cc3)ccc2O[C@H]1CN(C)S(=O)(=O)c1ccc(Cl)cc1` was tested, and the cytotoxicity call was “active”.
For `Cc1cccc(S(=O)(=O)N2C[C@@H](O)COC[C@@H]3O[C@H](CC(=O)NCCCN4CCOCC4)CC[C@H]32)c1`, the cytotoxicity call was “inactive”.
